High-throughput results (PubChem)
HTT-AS act – activates huntingtin-antisense promoter activity; HEK293 HTT-AS promoter firefly luciferase reporter, 24 h; response scale: percent change from vehicle, -100% = no light; 0.24% of 48,000 active; Potency, µM (titrated, usually from 57.5 µM), inactives show at the top dose activity change, positive = activation, most hits filed as activators; note: potency is the fitted concentration of half-maximal effect; nearly all actives have a fitted effect of over 55% in size
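HEK293 luciferase promoter-reporter cells (2,500/well) plated 24 h, then compounds added at up to 57.5 uM final for 24 h at 37 °C. Firefly luminescence by Dual-Glo, normalized to vehicle (0%) and zero RLU (-100%).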
DRV1 agonist – agonists of human resolvin D1 receptor DRV1 (GPR32); AID 1346428; O75388; 2.5% of 48,000 active; CHO-K1 GPR32 beta-arrestin PathHunter luminescence, 90 min; zero percent set by DMSO-only wells; activation, % at 76.9 µM;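 active = activation of at least 60% and not above a set upper limit, about 1 call in 100 departs from these limits; inconclusive = activation of 40% to 60%, or above that upper limit; inactive = activation under 40%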; note: 0% is about no effect
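PathHunter beta-arrestin recruitment in CHO-K1 cells stably expressing ProLink-tagged GPR32. Cells were exposed to compound for 90 min at 37 C, then chemiluminescence was read after 1 h detection at ambient temperature; DMSO served as basal control.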
HTT promoter inh – inhibits huntingtin promoter activity; HEK293 HTT promoter firefly luciferase reporter, 24 h; Potency, µM (series often up to 57.5 µM), for inactives: at the top dose activity change, negative = inhibition, most hits filed as inhibitors; 0.93% of 48,000 active; AID 1508623; note: potency is the fitted concentration of half-maximal effect; nearly all actives have a fitted effect of over 50% in size
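Firefly luciferase readout (Dual-Glo, 10 min RT) after 24 h, 37 °C compound exposure (final up to 57.5 uM) of HEK293 reporter cells cultured 24 h beforehand; PTC124 at 50 uM final as control inhibitor; activity scaled vehicle 0%, zero RLU -100%.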
NTMT1 inh – inhibitors of human N-terminal methyltransferase NTMT1. Q9BV86. NTMT1 MTase-Glo SAH luminescence, purified enzyme. Potency, µM (series often up to 114 µM), inactives show at the highest dose activity change, negative = inhibition, most hits filed as inhibitors. 2.5% of 59,000 active;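 note: potency is the fitted concentration of half-maximal effect; plate controls were DMSO vehicle for no effect and no enzyme for full effect; nearly all actives have a fitted effect of over 65% in size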
Target sequence (Q9BV86 whole entry, looked up): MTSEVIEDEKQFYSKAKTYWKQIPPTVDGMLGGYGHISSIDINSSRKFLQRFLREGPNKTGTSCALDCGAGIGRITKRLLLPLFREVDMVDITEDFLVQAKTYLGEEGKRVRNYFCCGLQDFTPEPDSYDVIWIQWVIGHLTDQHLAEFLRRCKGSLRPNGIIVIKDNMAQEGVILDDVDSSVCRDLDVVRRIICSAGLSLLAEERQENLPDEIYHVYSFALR
DYRK1A inh – human DYRK1A kinase inhibition by ATP depletion readout | Potency, µM (doses to about 76.9 µM), for the others: at the highest dose activity change, negative = inhibition, hits mostly inhibitors | 80% of 100 active | recombinant DYRK1A, Kinase-Glo ATP depletion luminescence | shares compounds with NTMT1 inh
Sfp qHTS opt – inhibitors of Bacillus subtilis Sfp PPTase, optimization followup. shares compounds with NTMT1 inh. purified Sfp PPTase enzyme activity, qHTS. Potency, µM (highest dose often 114 µM), without a hit: at the top dose activity change, negative = inhibition, usual class: inhibitors. 78% of 230 active. AID 540350
HM489 growth – Sfp PPTase inhibitors: growth inhibition of B. subtilis HM489 | shares compounds with NTMT1 inh | B. subtilis HM489 (acpS-) growth, BacTiter-Glo, 5 h | Potency, µM (doses to about 114 µM), without a hit: at the top dose activity change, negative = inhibition, actives largely listed as inhibitors | 50% of 220 active | AID 540353
Sfp gel opt – inhibitors of Bacillus subtilis Sfp PPTase, gel-based followup; 54% of 220 active; Potency, µM (doses to about 250 µM), for the others: at the top dose activity change, negative = inhibition, most hits filed as inhibitors; purified Sfp PPTase, gel-based product detection; shares compounds with NTMT1 inh
Sfp inh gel – confirmation of Bacillus subtilis Sfp PPTase inhibitors. shares compounds with NTMT1 inh. purified Sfp PPTase, gel-based product detection. Potency, µM (top dose mostly 250 µM), inactives show top-dose activity change, negative = inhibition, most hits filed as inhibitors. 90% of 45 active
Sfp inh SAR2 – inhibits B. subtilis Sfp PPTase in second SAR round. shares compounds with NTMT1 inh. purified Sfp enzyme, PPTase activity, qHTS. Potency, µM (doses to about 57.1 µM), without a hit: top-dose activity change, negative = inhibition, hits mostly inhibitors. 87% of 230 active
hGST A1-1 inh – counter-screen for Sfp PPTase inhibitors: hGST A1-1 inhibition; shares compounds with NTMT1 inh; hGST A1-1 enzyme activity counter-screen, qHTS; Potency, µM (highest dose often 114 µM), for the others: at the top dose activity change, negative = inhibition, hits mostly inhibitors; 55 tested, under 10 active
HSD17B4 inh – inhibits human HSD17B4, off-target for HPGD inhibitors. AID 743187. 10% of 230 active. Potency, µM (titrated, usually from 57.1 µM), for inactives: at the top dose activity change, negative = inhibition, hits mostly inhibitors. purified HSD17B4, estradiol/NAD+, NADH fluorescence. shares compounds with NTMT1 inh
ALDH1A1 inh – ALDH1A1 (human) inhibition, HPGD counter-screen | shares compounds with NTMT1 inh | recombinant ALDH1A1, NADH fluorescence, propionaldehyde/NAD+ | Potency, µM (highest dose often 57.1 µM), for inactives: at the highest dose activity change, negative = inhibition, hits mostly inhibitors | 93% of 230 active | AID 743195
NNMT counter – counter-screen for NTMT1 inhibitors: human NNMT inhibition | NNMT MTase-Glo luminescence, SAH detection | Potency, µM (highest dose often 57.1 µM), for the others: at the highest dose activity, negative = inhibition, hits mostly inhibitors | 10% of 120 active | AID 1645878 | shares compounds with NTMT1 inh
Target sequence (P40261 whole entry, looked up): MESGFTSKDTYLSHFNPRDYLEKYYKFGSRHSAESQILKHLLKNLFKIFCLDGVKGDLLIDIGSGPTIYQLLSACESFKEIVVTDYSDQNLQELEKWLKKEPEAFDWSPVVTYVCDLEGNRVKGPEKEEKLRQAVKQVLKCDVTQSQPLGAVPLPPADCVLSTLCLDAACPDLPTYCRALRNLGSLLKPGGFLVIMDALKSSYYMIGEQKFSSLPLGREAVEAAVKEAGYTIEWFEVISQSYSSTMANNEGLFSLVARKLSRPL
* marks the source's active call; other numbers are inactive results; ? = inconclusive; / = no result given; [ ] = remark or other dose. The list is not random: actives were taken first. Their share in the collection is about 4.6%. Unless noted, calls come from the whole dose curve; as a rule, active = well fitted curve in the direction sought with a large enough effect; inconclusive = small, poorly fitted or top-dose-only effect, or another doubt; inactive = no such curve, though single readings can be large; an effect the other way counts as inactive or inconclusive.

SMILES	HTT-AS act	DRV1 agonist	HTT promoter inh	NTMT1 inh	NNMT counter	others
COc1cc(Nc2c(C#N)cnc3cc(OCCCN4CCN(C)CC4)c(OC)cc23)c(Cl)cc1Cl	-32.1%	45.9	?	7.94µM*	20µM*
CCCC(CCC)C(=O)Nc1ccn([C@@H]2O[C@H](CO)[C@@H](O)C2(F)F)c(=O)n1	/	/	/	-0.5%[57.5 µM]	/
NC(=O)c1cccc(-c2cc(OC(=O)NC3CCCCC3)ccc2O)c1	/	/	/	?	-18.0%
Cc1cnc(Nc2ccc(F)cc2Cl)nc1-c1c[nH]c(C(=O)NC(CO)c2cccc(Cl)c2)c1 (stereo not given)	/	/	/	-6.4%[57.5 µM]	-16.9%
C[C@@H](Oc1cc(-c2cnn(C3CCNCC3)c2)cnc1N)c1c(Cl)ccc(F)c1Cl	-24.6%	/	?	17.8µM*	?
COc1cccc(NCCC2(c3ccccc3)CC(C)(C)OC(C)(C)C2)c1	/	/	/	-23.9%[57.5 µM]	/
COc1cccc(-c2ccc3ncnc(NCc4cccs4)c3c2)c1	/	/	/	-20.4%	/	DYRK1A inh=7.33µM*
COc1ccnc(NC(=S)N2CCN(c3ccc(Cl)cc3Cl)CC2)c1	/	/	/	?	/	Sfp qHTS opt=2.96µM*;HM489 growth=13.2µM*;Sfp gel opt=7.94µM*;Sfp inh gel=3.38µM*;Sfp inh SAR2=0.46µM*;hGST A1-1 inh=4.4%;HSD17B4 inh=-5.8%;ALDH1A1 inh=4.29µM*
S=C(Nc1cc(Cl)ccn1)N1CCN(c2cccc(Cl)c2Cl)CC1	/	/	/	?	/	Sfp qHTS opt=4.08µM*;Sfp inh SAR2=15.6µM*;hGST A1-1 inh=-5.7%;HSD17B4 inh=-13.2%;ALDH1A1 inh=6.81µM*
Cc1onc(-c2ccccc2Cl)c1C(=O)N(C)c1ccc(Cl)cc1	/	/	/	-4.0%[57.5 µM]	/
Cc1cc(-c2ccccc2)nc2c(C(=O)Nc3ccc4c(c3)CCC4)cnn12	/	/	/	5.5%	/
Cc1cc(NS(=O)(=O)c2cc3c(cc2N[C@@H](C)CO)NC(=O)CC3)ccc1F	/	/	/	-2.8%	/
